tim23-1 inh – inhibits growth of tim23-1 mutant yeast. S. cerevisiae tim23-1 growth, BacTiter-Glo luminescence, 24 h. inhibition, % at 20 µM. actives 1.3% (n = 330,000). AID 463212;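 active means growth inhibition of the mutant yeast at or above 50%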;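 further: temperature-sensitive mutant grown at 25 °C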
Mot1-301 SUMO – blocks SUMOylation pathway, rescuing yeast Mot1-301 growth; actives 1% (n = 320,000); growth rescue, % at 18.8 µM; S. cerevisiae Mot1-301 growth rescue, ATP luminescence, 38.5C; percent above DMSO median, 100 means doubled;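 active means every valid replicate shows activation above 250% relative to neutral control wells; inactive means the rest, any valid replicate at or below 250%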
tim10-1 inh – tim10-1 yeast growth inhibition; S. cerevisiae tim10-1 ts strain growth, BacTiter-Glo, 24 h; inhibition, % at 20 µM; actives 2.2% (n = 330,000);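 active means inhibition of at least 40%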;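 further: mutant grown at 25 °C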
PfHsp90 yeast 2 – inhibits growth of yeast expressing Plasmodium falciparum Hsp90. AID 504621. inhibition, % at 9.4 µM. actives 0.32% (n = 310,000). S. cerevisiae expressing PfHsp90, BacTiter-Glo ATP, 48 h; yeast lacking PDR1 and PDR3 efflux regulators;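 active means every replicate shows inhibition above about 80%, whatever the replicate mean, limit read from the data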
TIM10 inh – inhibits growth of TIM10 yeast strain | actives 1.4% (n = 330,000) | AID 463195 | inhibition, % at 10 µM | S. cerevisiae TIM10 strain growth, BacTiter-Glo luminescence, 24 h;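 active means inhibition of 40% or more at the single tested concentration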;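 further: wild-type TIM10 isogenic control strain grown at permissive 25 °C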
tim10-1 confirm – confirmation of tim10-1 mutant yeast growth inhibitors | shares compounds with tim10-1 inh | S. cerevisiae tim10-1 ts strain growth, BacTiter-Glo, 24 h | inhibition, % at 20 µM | actives 56% (n = 7,400);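 active means inhibition of yeast growth at or above a set limit in either of two repeat tests at 20 µM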;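 further: tim10-1 mutant grown at permissive 25 °C to find synthetic lethal compounds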
tim10 confirm – TIM10 yeast growth inhibition, confirmed. AID 463215. shares compounds with TIM10 inh. inhibition, % at 10 µM. S. cerevisiae tim10 strain growth, BacTiter-Glo luminescence, 24 h. actives 63% (n = 4,600);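 active means inhibition of yeast growth at or above a set limit in either of two replicates at 10 µM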; further: this counterscreen used the strain with wild-type TIM10
tim23-1 conf – tim23-1 yeast growth inhibition, confirmed; shares compounds with tim23-1 inh; S. cerevisiae tim23-1 growth, BacTiter-Glo luminescence, 24 h; inhibition, % at 20 µM; actives 83% (n = 4,400);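 active means inhibition above about 39% in either of two replicate wells at 20 µM, limit read from the data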;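 further: temperature-sensitive tim23-1 mutant grown at 25 °C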
Each line names hits and unclear results; the compound was inactive in the other large screens (follow-up assays come after a bar, where shown). Shown are actives, neighbours in structure and some others; about 4.4% of the full set was active somewhere.

O=C(NC1CCCCC1)C(c1cccs1)N(C(=O)c1ccccn1)c1ccccc1 (stereo unspecified)	none
O=C(COc1ccc(Cl)cc1Cl)NNC(=S)NC(=O)c1ccco1	none
O=C(Oc1cc(=O)oc2c1c(=O)n1c3c(cccc23)CC1)c1ccc(F)cc1	tim23-1 inh 71, tim10-1 inh 46, TIM10 inh 47 (no result: PfHsp90 yeast 2) | tim10-1 confirm inactive | tim10 confirm inactive | tim23-1 conf 53
CCc1ccc(NSc2ccccc2[N+](=O)[O-])cc1	tim23-1 inh 52, tim10-1 inh 54 | tim10-1 confirm 43 | tim23-1 conf 58
COC(=O)c1ccccc1NC(=S)NC(=O)c1ccccc1C	tim23-1 inh 59, tim10-1 inh 71, TIM10 inh 70 (no result: PfHsp90 yeast 2) | tim10-1 confirm 65 | tim10 confirm 69 | tim23-1 conf inactive
Clc1ccc(CSc2nccn2Cc2ccccc2)cc1	tim23-1 inh 51, tim10-1 inh 48, TIM10 inh 60 (no result: PfHsp90 yeast 2) | tim10-1 confirm 44 | tim10 confirm 44 | tim23-1 conf 54
O=c1oc(-c2ccccc2Cl)nc2ccsc12	tim23-1 inh 70, tim10-1 inh 44 (no result: Mot1-301 SUMO) | tim10-1 confirm 35 | tim23-1 conf 60
COc1ccc2[nH]c(=O)c(CN(Cc3nnnn3Cc3ccco3)C3CCCCC3)cc2c1	none (no result: Mot1-301 SUMO)
COc1ccc(-c2noc(CNC(=O)c3ccc4c(c3)OCO4)n2)cc1OC	none
O=C(OC(c1ccccc1)c1nccc2ccccc12)c1cc([N+](=O)[O-])cc([N+](=O)[O-])c1 (stereo unspecified)	tim23-1 inh 57, tim10-1 inh 54, TIM10 inh 43 | tim10-1 confirm 45 | tim10 confirm inactive | tim23-1 conf 47
Fc1nc(F)c(F)c(NCCCNc2c(F)c(F)nc(F)c2F)c1F	tim23-1 inh 66, tim10-1 inh 54, TIM10 inh 55 (no result: Mot1-301 SUMO) | tim10-1 confirm 76 | tim10 confirm 45 | tim23-1 conf 81
CCc1nc2sc3ccccc3c(=O)c2c(=O)n1Cc1ccc(OC)cc1	tim23-1 inh 53.3, tim10-1 inh 40.1 | tim10-1 confirm 30.5 | tim23-1 conf 41.2
COc1ccc(-c2[nH]n(-c3ccc([N+](=O)[O-])cc3)c(=O)c2C=NCc2ccc(F)cc2)cc1	none
N#C/C(=C\c1cccc([N+](=O)[O-])c1)C(=O)NCC1CCCO1 (stereo unspecified)	tim23-1 inh 77, tim10-1 inh 57, TIM10 inh 57 | tim10-1 confirm 52 | tim10 confirm 45 | tim23-1 conf 72
CCOc1ccc2c(c1)-c1c(ssc1=S)C(C)(C)N2	tim23-1 inh 52, tim10-1 inh 48 | tim10-1 confirm 40 | tim23-1 conf 56
Cc1ccc(C)c(Sc2ccc(NC(=O)CCl)cc2)c1	tim23-1 inh 74, tim10-1 inh 57, TIM10 inh 51 (no result: PfHsp90 yeast 2) | tim10-1 confirm 55 | tim10 confirm 36 | tim23-1 conf 49
C=C(C)CSc1nnc2n(C)c(=O)c3c4c(sc3n12)CCC4	tim23-1 inh 53, tim10-1 inh 46 (no result: PfHsp90 yeast 2) | tim10-1 confirm inactive | tim23-1 conf 54
Cc1cc(OCc2cc(C(=O)N3CCC(Oc4cccnc4)CC3)no2)cc(C)c1Cl	tim23-1 inh 51, tim10-1 inh 61, TIM10 inh 41 | tim10-1 confirm 38 | tim10 confirm 47 | tim23-1 conf 55
O=C(/C=C/c1ccccc1)/C=C/c1ccccc1	tim23-1 inh 59.2, tim10-1 inh 48.2, TIM10 inh 52.7 | tim10-1 confirm 48.6 | tim10 confirm inactive | tim23-1 conf 66.7
Cc1ccccc1C(=O)O/N=C(\N)c1ccccc1	tim23-1 inh 56.6, tim10-1 inh 54.6, TIM10 inh 52.5 | tim10-1 confirm 58.1 | tim10 confirm 49.5 | tim23-1 conf 68.2
O=C(N/C(=C/c1cccs1)C(=O)N1CCCCCC1)c1ccccc1	none
CC(Oc1ccc(Br)cc1)C(=O)Nc1nc(-c2ccccn2)cs1 (stereo unspecified)	tim23-1 inh 70, tim10-1 inh 45 (no result: PfHsp90 yeast 2) | tim10-1 confirm inactive | tim23-1 conf 50
COc1ccc2c(c1)sc1nc(-c3ccccc3)cn12	tim23-1 inh 60, tim10-1 inh 40 | tim10-1 confirm inactive | tim23-1 conf 67
O=c1oc(/C=C/c2ccc([N+](=O)[O-])s2)nc2ccccc12	tim23-1 inh 54.0, tim10-1 inh 60.1 | tim10-1 confirm 46.3 | tim23-1 conf 44.7
COc1ccc(/C=C/C(=O)c2ccc(Cl)s2)cc1O	tim23-1 inh 69, tim10-1 inh 53, TIM10 inh 68 | tim10-1 confirm 54 | tim10 confirm 44 | tim23-1 conf 81
COc1ccc(C(NC(C)=O)c2cc(Cl)c3cccnc3c2O)cc1 (stereo unspecified)	none
CC(=O)Nc1ccc(NC(=O)COc2ccc(Br)cc2C)cc1	none
O=S(=O)(c1ccc(Br)s1)N1CCN(c2ncccn2)CC1	none
COc1ccc(OC)c(NC(=O)CSc2nnc(C3CCCCC3)o2)c1	none
COc1ccc(CS(=O)(=O)/C(Cl)=C(/Cl)C(=O)Nc2ccc(OC)nc2)cc1	tim23-1 inh 72, tim10-1 inh 73, TIM10 inh 52 | tim10-1 confirm 66 | tim10 confirm 58 | tim23-1 conf 76
O=C(Cc1ccc(Br)cc1)c1ccc(O)cc1O	tim23-1 inh 63, tim10-1 inh 58, TIM10 inh 61 | tim10-1 confirm 66 | tim10 confirm 57 | tim23-1 conf 53
CSc1ccc(/C=C/C(=O)c2ccc(NC(C)=O)cc2)cc1	none
COc1ccc(NC(=O)c2cccs2)cc1OC	none
Cn1c(=O)c2c(ncn2CCC(=O)N/N=C/c2cccnc2)n(C)c1=O	none
COc1ccc(Br)cc1C(=O)NC(=S)Nc1ccc(CN2CCOCC2)cc1	tim23-1 inh 51.2, tim10-1 inh 55.3 | tim10-1 confirm inactive | tim23-1 conf 57.1
COc1ccccc1-n1ccn(CC(=O)Nc2ccc(C)cc2Cl)c(=O)c1=O	none
COc1ccc2nc3oc(C(=O)N4CCCCC4)cc3cc2c1	none
Cc1ccc(N2CC(C(=O)Nc3nc4ccc(S(C)(=O)=O)cc4s3)CC2=O)cc1 (stereo unspecified)	none
CCN(C(=O)COC(=O)c1nccnc1N)c1cccc2ccccc12	none
O=C(COC(=O)c1cccc(Br)c1)NCc1ccco1	none
O=C(O)CN1C(=O)c2cccc(Oc3ccc(Cl)cc3)c2C1=O	none (no result: PfHsp90 yeast 2)
O=C(Cc1ccccc1)n1nc(-c2ccco2)nc1SCc1ccccc1	none (no result: PfHsp90 yeast 2)

Screens deposited in PubChem BioAssay by several laboratories.
